BRCA1 expr up = activators of BRCA1 expression; MCF7-BRCA1-FFLuc reporter, luminescence, 48 h; response scale: scaled: vehicle 0%, 10 µM genistein 100%; Potency, µM (doses to about 46.1 µM), inactives show at the highest dose activation, usual class: activators; 380,000 compounds, 1.1% hits; AID 624202; active = well fitted activation curve with a large enough effect; inconclusive = small, poorly fitted or top-dose-only effect; inactive = no such curve, though single readings can be large or run the other way; also: potency is read from the fitted curve at half-maximal effect; nearly all actives have a fitted effect of over 80% in size
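48 h compound treatment of MCF7-BRCA1-FFLuc cells (phenol-red free MEM, 37 °C), then 15 min with luciferase substrate and luminescence imaging.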
PKM2 act = increases activity of human pyruvate kinase M2. Potency, µM (top dose mostly 57.5 µM), without a hit: at the highest dose activation, most hits filed as activators. AID 1631. purified PKM2, Kinase-Glo ATP luminescence, activation; response scale: 0% is enzyme alone, no compound. P14618. 260,000 compounds, 0.34% hits; active = well fitted activation curve with a large enough effect; inconclusive = small, poorly fitted or top-dose-only effect; inactive = no such curve, though single readings can be large or run the other way; also: potency is read from the fitted curve at half-maximal effect; % is scaled to controls: 0 for no effect and ±100 for the full control effect; nearly all actives have a fitted effect of over 55% in size
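Kinase-Glo luminescence reports ATP generated from ADP (0.1 mM) and PEP (0.5 mM) by purified hPK-M2 after 1 h at room temperature, pH 7.2 imidazole buffer; intermediate enzyme activity allows detecting inhibitors and activators.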
TRPML1 inh = blocks the human TRPML1 channel. TRPML1-inducible cells, Ca2+ dye fluorescence, FDSS; active compounds read low; inhibition of EC80 agonist-evoked calcium signal. AID 624415. activity change, negative = inhibition, % (concentration not given with the values). 390,000 compounds, 0.02% hits; in the data active = activity change below about -50%; inconclusive = between about -30% and that limit;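 also: stimulus is agonist 54-4 at its EC80 concentration; % is scaled to controls: 0 for no effect and ±100 for the full control effect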
Target sequence (Q9GZU1 whole entry, looked up): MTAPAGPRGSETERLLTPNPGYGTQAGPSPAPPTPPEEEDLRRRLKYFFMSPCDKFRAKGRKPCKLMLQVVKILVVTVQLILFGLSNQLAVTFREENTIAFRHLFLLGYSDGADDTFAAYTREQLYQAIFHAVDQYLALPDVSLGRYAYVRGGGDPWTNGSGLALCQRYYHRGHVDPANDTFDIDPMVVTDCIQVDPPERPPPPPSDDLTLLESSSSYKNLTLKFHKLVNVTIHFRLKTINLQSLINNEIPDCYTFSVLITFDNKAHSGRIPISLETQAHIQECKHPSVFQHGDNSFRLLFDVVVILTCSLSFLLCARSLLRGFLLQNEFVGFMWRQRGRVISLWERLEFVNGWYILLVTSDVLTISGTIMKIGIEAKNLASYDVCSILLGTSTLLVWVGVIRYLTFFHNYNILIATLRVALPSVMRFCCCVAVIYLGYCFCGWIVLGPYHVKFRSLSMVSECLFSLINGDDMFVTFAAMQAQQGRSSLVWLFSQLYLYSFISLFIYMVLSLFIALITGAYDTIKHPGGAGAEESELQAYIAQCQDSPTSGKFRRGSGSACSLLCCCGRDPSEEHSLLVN
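Tet-induced TRPML1-DL cells loaded with Ca8 no-wash calcium dye were read kinetically on FDSS. Compound addition was followed by EC80 agonist 54-4 (4 uM final); inhibition was read over 110 s.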
TRPML1 agonist = agonists of human TRPML1 channel. activation, % (test concentration not listed). TRPML1-expressing cells, Ca2+ dye fluorescence, FDSS. Q9GZU1. 410,000 compounds, 0.12% hits. AID 624414; also: 0% is about no effect
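Calcium fluorescence on an FDSS kinetic reader gave the read-out. Tet-induced TRPML1-DL cells were plated overnight, dye-loaded (Ca8 with quencher, 45-90 min, room temperature, dark), then read 110 s after compound addition, and again 110 s after 4uM final 54-4 (EC80).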
PTAP TSG101 blk = blocks PTAP/TSG101 interaction to inhibit HIV-1 budding; Q99816; Fluorescence polarization, FITC-PTAP peptide / Tsg101 binding; Potency, µM (titrated, usually from 115 µM), for the others: top-dose activity change, negative = inhibition, usual class: inhibitors; 340,000 tested, under 10 active; AID 493005; active = well fitted inhibition curve with a large enough effect in the main read-out, with a control signal flat, not every such curve was filed as active; inconclusive = small, poorly fitted or top-dose-only effect, or effect the other way, or a change in a side signal; inactive = no such curve, though single readings can be large or run the other way; also: potency is read from the fitted curve at half-maximal effect; % of control where 0% means no effect
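FP read-out: FITC-PTAP peptide, 50 nM final, binding Tsg101 binding domain, 10 uM final; 20 min, r.t.; 10 mM HEPES pH 7.5, 0.15 M NaCl, 0.01% Tween 20, 3 mM EDTA, 0.1 mM TCEP.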
IL-2 act = activates IL-2 in a cell-based reporter assay. IL-2 activation reporter assay, cell-based qHTS; stimulated with anti-CD3/CD4/CD28 beads; in transgenic mouse T cells. activation, % (series mostly up to about 46 µM). 360,000 compounds, 0.065% hits; also: 0% is about no effect
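Unstimulated transgenic mouse T cells, 750 per well, received compound and, after 60 minutes, anti-CD3/anti-CD4 bead plus anti-CD28 stimulation. EGFP and DsRed were quantified after 18 hours.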
Numbers without * were called inactive; ? = inconclusive; . = not tested or not shown; ! = a repeat was not active; [ ] = another dose, or the depositor's remark. A selection: hits, their analogues and other compounds. The true share with any hit is near 1.3%. Rule as the data show it, unless noted: active = activation above about 50%; inconclusive = mostly about 30% to 49%; inactive = weaker than that.

SMILES	BRCA1 expr up	PKM2 act	TRPML1 inh	TRPML1 agonist	PTAP TSG101 blk	IL-2 act
c1csc(-c2nc(N3CCCCC3)no2)c1	6.3µM*	.	-3	1	0%	0
O=C(COc1cccnc1[N+](=O)[O-])Nc1cccc(Br)c1	11µM*	.	-5	0	2%	0
CC(C)(C)n1ncc2c(=O)n(Cc3c(Cl)ccc(Cl)c3Cl)cnc21	.	.	-2	1	.	.
O=C(NCCC1=CCCCC1)c1ccc2c(=O)n3nc(Nc4ccccc4)sc3nc2c1	.	.	1	1	.	.
COc1ccc(-c2nc3ccccn3c2NCc2ccc3c(c2)OCO3)cc1	7.9µM*	-6%	-6	0	-4%	-2
COc1ccc2c(c1)CCc1c(C(=O)NCc3ccco3)noc1-2	6.3µM*	-11%	6	1	-9%	-1
O=C(COc1ccc(Br)cc1Cl)NC(=S)Nc1ccccn1	?	1%	26	1	-9%	-6
COc1ccc(/C(N)=N/OC(=O)Cc2cccs2)cc1	8.9µM*	0%	4	-1	0%	-4
Cc1ccc(C)c(Cn2cnc3c(cnn3-c3ccc(F)cc3)c2=O)c1	.	.	4	1	.	.
CCOC(=O)c1c(NC(=O)c2nc(SC(C)C)ncc2Cl)sc2c1CCCC2	.	.	4	-1	.	.
COc1ccc(-n2c(=O)c3c(c4cc(OC)ccc4n3C)n(CC(=O)N3CCCC3)c2=O)cc1	0%	.	6	-1	.	.
O=C(NNC(=O)c1cccs1)c1ccc(Br)cc1	13µM*	3%	7	0	4%	0
Clc1ccc(-c2noc(COc3ccccc3)n2)cc1	?	0%	-10	0	-8%	-3
COc1ccc(CNC(=O)c2ccc3c(c2)CCN3S(=O)(=O)c2ccccc2)cc1	.	.	-6	0	.	.
COc1ccc(OCc2ccc(/C=N\NC(=O)c3sccc3C)o2)cc1	13µM*	.	2	1	1%	-2
CC1CCN(C2=C(NS(=O)(=O)c3ccc(Br)cc3)C(=O)c3ccccc3C2=O)CC1	-46%	-1%[0.46 µM]	-11	0	-5%	0
O=C(O)Cc1csc(Nc2cccc(Cl)c2)n1	-2%	10%	4	2	-5%	0
Fc1ccc2nc(N3CCOCC3)sc2c1	11µM*	-9%	40	0	0%	-3
c1ccc(COc2ccc(CN3CCN(c4ccccn4)CC3)cc2)cc1	2µM*	2%	-4	0	2%	0
C(#Cc1ccccc1)Cn1nnc2ccccc21	13µM*	-4%	-12	0	-7%	0
C#CCn1c(C)cc(C)c(S(=O)(=O)c2ccccc2)c1=O	13µM*	-5%	21	0	-3%	0
O=C(/C=C/c1ccc(Cl)cc1)NCc1cccs1	11µM*	0%	8	1	-2%	-3
COc1ccc(-c2cn3cccnc3n2)cc1Br	11µM*	2%	-1	0	0%	-2
CCN(CC)c1ccc2cc(-c3nc4ccccc4n3C)c(=O)oc2c1	-19%	-16%	14	61*	?	1
C=CCn1c(-c2ccc(N)cc2)nc2ccccc21	50%	10%	10	0	-3%	-3
CSc1nc2ccc3nc(NC(=O)c4cccs4)sc3c2s1	8.9µM*	2%	-1	1	-5%	-1
CCOC(=O)CC(=O)Nc1ccc(C(=O)OCC)cc1	38%	-1%	25	0	-4%	-1
Cc1cccc2cc3c(nc12)SC(=NCC1CCCO1)N(Cc1ccco1)C3 (stereo not given)	-37%	11µM*	-10	10	-5%	-4
Cc1nc2ccc3nc(NC(=O)c4ccc5c(c4)OCCO5)sc3c2s1	8.9µM*!	-3%	0	0	-2%	-2

Screens as filed in PubChem.
